The target in assay [1] is ALK tyrosine kinase receptor (Homo sapiens) (UniProt Q9UM73). As to conditions: at 10 µM.
For assay [2], the target named is T1, Activin receptor type-1B (Homo sapiens) (UniProt P36896).
T1 sequence (whole entry): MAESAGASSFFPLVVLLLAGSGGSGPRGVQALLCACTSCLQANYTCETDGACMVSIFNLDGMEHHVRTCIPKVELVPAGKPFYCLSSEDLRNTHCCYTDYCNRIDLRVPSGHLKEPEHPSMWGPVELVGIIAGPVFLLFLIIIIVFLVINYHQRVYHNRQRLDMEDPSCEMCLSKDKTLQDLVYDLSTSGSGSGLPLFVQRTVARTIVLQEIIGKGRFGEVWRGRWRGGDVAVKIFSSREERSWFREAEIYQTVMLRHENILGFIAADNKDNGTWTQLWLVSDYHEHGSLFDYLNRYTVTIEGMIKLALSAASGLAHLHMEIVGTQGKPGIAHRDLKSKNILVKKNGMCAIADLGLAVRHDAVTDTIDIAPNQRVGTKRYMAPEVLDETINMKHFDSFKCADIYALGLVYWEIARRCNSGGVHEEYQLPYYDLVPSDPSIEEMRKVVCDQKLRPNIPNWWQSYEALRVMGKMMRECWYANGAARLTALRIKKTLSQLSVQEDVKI
The settings on record: at 1 µM.

Assay [3] deals with T1, Activin receptor type-1B (Homo sapiens). The settings on record: at 10 µM.
In assay [4] the target is T2, AMP-activated protein kinase (AMPK) alpha-1/beta-1/gamma-1 (Homo sapiens) (UniProt P54619+Q9Y478+Q13131). The settings on record: at 1 µM.
T2 sequence (P54619 whole entry): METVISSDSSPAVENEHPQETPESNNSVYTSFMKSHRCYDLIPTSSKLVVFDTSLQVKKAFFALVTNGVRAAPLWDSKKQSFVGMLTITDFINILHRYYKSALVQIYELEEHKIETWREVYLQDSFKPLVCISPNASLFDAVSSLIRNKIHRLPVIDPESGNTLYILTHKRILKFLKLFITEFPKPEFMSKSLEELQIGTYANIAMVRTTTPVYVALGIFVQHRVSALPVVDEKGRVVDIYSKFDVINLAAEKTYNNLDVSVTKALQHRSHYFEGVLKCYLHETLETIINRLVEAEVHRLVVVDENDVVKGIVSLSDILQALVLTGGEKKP
T2 sequence (Q13131 whole entry partner): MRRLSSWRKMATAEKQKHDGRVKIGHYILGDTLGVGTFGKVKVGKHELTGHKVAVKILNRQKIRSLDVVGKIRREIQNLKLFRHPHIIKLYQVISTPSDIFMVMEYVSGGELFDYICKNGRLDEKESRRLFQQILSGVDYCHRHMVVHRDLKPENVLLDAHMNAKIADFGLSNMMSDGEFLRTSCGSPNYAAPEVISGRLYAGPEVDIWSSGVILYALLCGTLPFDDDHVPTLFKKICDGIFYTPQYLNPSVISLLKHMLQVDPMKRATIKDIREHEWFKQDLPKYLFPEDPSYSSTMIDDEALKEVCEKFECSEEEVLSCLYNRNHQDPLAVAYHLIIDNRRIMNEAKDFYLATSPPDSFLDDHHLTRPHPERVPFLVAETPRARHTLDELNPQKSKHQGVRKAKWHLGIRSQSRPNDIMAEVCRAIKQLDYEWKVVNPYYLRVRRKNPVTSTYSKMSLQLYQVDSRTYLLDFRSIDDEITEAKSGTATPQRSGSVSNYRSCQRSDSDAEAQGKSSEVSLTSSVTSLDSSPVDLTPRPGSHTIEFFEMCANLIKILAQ
T2 sequence (Q9Y478 2-270 partner limits assumed): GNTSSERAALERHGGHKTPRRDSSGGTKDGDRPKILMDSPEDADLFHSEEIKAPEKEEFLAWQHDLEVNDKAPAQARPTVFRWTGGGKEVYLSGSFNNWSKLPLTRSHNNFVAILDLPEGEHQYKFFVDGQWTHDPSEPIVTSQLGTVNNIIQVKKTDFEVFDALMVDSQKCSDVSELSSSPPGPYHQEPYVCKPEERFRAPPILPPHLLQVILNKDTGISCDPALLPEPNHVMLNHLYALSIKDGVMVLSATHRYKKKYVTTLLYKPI
The target of assay [5] is T2, AMP-activated protein kinase (AMPK) alpha-1/beta-1/gamma-1 (Homo sapiens). The settings on record: at 10 µM.
Assay [6] deals with T3, AMP-activated protein kinase, AMPK (Homo sapiens) (UniProt P54646+O43741+P54619+Q9UGJ0+Q9Y478+Q13131+Q9UGI9). The settings on record: at 1 µM.
Assay [7] addresses T3, AMP-activated protein kinase, AMPK (Homo sapiens). As to conditions: at 10 µM.
The target of assay [8] is T4, NUAK family SNF1-like kinase 1 (Homo sapiens) (UniProt O60285).
T4 sequence (whole entry): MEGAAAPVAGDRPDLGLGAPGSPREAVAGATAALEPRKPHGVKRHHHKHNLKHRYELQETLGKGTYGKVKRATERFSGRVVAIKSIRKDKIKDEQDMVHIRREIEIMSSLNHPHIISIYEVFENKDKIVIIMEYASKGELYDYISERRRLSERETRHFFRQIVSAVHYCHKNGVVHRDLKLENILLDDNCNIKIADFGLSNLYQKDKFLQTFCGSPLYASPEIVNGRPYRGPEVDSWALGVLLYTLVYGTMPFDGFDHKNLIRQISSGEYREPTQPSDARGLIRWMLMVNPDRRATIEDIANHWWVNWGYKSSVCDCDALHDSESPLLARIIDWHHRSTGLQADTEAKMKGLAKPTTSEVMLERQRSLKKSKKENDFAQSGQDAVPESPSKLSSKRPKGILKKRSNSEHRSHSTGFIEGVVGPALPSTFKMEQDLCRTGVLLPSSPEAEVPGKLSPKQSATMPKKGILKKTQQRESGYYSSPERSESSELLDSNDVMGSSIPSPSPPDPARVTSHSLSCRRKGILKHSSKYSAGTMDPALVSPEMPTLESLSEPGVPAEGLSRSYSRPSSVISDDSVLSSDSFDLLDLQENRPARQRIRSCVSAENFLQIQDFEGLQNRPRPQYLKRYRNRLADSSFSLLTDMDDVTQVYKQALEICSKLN
As to conditions: at 1 µM.

Assay [9] addresses T4, NUAK family SNF1-like kinase 1 (Homo sapiens). As to conditions: at 10 µM.
The target of assay [10] is T5, Mitogen-activated protein kinase kinase kinase 5 (Homo sapiens) (UniProt Q99683).
T5 sequence (whole entry): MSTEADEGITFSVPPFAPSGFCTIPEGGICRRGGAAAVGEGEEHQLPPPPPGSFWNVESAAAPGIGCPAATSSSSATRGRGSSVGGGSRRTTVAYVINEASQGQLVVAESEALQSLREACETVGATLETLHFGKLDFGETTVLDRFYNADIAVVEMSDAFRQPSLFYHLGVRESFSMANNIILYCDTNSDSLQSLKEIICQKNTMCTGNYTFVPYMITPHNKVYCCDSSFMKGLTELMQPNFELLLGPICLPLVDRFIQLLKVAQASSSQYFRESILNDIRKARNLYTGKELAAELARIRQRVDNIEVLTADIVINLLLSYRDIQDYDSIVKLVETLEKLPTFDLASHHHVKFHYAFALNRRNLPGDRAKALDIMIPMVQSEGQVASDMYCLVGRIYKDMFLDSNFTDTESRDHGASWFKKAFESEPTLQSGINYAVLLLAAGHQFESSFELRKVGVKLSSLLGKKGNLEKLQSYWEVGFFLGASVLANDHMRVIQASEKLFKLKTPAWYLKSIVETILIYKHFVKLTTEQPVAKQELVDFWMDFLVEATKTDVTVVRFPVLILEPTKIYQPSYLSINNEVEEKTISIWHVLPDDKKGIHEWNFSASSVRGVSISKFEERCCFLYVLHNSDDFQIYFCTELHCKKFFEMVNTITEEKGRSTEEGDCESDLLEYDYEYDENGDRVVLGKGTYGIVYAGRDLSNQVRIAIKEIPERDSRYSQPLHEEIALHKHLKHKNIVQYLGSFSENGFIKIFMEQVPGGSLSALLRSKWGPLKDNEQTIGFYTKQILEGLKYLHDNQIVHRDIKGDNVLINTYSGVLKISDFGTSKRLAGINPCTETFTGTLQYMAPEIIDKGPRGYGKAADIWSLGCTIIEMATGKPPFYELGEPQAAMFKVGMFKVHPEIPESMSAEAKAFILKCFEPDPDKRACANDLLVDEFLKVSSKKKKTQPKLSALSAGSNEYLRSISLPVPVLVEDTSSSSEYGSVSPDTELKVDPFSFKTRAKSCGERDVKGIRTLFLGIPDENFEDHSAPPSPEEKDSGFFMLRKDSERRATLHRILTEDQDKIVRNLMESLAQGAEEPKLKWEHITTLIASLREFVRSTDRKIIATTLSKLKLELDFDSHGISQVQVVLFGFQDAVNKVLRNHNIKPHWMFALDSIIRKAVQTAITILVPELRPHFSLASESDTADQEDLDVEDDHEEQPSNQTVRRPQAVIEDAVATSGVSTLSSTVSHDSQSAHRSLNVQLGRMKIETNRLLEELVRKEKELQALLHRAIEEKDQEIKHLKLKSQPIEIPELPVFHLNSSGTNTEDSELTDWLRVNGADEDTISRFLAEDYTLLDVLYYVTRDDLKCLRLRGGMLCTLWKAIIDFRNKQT
The settings on record: at 1 µM.

Chain of ALK tyrosine kinase receptor (Homo sapiens) (Q9UM73 19-1620 limits assumed): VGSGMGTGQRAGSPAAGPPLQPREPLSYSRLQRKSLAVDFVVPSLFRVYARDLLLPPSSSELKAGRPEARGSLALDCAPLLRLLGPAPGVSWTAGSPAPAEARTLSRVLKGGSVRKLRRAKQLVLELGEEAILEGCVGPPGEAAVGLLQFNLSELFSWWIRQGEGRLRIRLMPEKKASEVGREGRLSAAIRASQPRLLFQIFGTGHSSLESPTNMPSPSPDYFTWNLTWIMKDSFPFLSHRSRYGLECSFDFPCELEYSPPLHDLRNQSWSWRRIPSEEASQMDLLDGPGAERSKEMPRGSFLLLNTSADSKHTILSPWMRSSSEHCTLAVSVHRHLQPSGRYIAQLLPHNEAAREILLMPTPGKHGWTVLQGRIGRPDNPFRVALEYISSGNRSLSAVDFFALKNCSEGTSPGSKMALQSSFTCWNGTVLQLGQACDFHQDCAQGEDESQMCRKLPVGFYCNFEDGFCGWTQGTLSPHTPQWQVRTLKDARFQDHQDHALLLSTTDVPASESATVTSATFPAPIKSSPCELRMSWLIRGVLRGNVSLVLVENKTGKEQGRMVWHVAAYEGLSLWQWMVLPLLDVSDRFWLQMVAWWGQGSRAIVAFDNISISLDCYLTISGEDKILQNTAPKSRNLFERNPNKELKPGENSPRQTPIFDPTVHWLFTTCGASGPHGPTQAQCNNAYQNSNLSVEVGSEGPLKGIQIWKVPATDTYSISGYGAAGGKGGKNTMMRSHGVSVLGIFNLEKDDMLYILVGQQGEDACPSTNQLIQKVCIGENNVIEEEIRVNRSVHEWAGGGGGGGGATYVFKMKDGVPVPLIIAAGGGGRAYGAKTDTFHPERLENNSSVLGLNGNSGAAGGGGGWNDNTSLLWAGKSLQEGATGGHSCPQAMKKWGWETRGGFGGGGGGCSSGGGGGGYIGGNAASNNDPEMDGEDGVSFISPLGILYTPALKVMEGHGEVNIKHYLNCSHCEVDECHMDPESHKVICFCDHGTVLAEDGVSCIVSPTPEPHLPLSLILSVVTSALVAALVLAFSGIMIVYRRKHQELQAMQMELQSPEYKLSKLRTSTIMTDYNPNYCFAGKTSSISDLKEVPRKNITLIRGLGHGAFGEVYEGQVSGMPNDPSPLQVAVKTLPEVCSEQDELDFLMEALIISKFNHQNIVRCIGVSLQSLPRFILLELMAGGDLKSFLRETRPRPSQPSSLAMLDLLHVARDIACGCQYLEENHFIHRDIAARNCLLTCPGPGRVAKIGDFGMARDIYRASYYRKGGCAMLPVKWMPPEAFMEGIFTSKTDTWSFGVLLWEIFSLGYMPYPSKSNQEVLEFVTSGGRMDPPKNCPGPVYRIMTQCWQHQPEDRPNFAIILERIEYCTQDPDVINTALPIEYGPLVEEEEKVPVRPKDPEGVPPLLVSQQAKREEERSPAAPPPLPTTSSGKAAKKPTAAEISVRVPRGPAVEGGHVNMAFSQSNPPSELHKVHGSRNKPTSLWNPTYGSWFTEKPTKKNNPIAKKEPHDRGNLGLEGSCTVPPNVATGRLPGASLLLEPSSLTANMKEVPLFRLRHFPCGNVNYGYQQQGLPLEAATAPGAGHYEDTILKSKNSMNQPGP

As to `CCOC(=O)c1c(C)[nH]c(/C=C2\C(=O)Nc3ccccc32)c1C`, the residual activity was found to be 118% in assay [1]; 120% in assay [2]; 83% in assay [3]; 80% in [4]; 65% in assay [5]; 85% in [6]. Further, the residual activity in [7] worked out at 74%; in [8] it was 88%; in [9], 85%.
With `CCCCc1c(-c2ccc(OC)cc2)[nH]c2nccnc12`, the residual activity in [1] came to 31%; in [2], 81%; in [3], 39%; in assay [4] it was 82%; in assay [6], 74%; in assay [7], 92%. In addition, the residual activity is 15% in assay [8] and 22% in assay [9].
Turning to `O=C1NC(=O)c2c1c1c3ccccc3[nH]c1n1cncc21`, the residual activity in [1] stood at 48%; in assay [2] it was 97%; in assay [4], 49%; in [5] it was 34%; in [6], 38%; in assay [7], 29%. In addition, the figures for the residual activity in [8], in assay [9] and in assay [10] were 15%, 13% and 99%, respectively.
Regarding `O=C(O)/C=C/c1cc(Br)c(Br)c(Br)c1Br`, the residual activity in assay [1] amounted to 87%; in assay [3] it was 85%; in assay [4], 101%; in assay [5], 56%; in assay [6], 94%; in [7], 76%. Also, the residual activity was found to be 102% in assay [8], 94% in assay [9] and 98% in assay [10].
As for `Fc1ccc(-c2nc3n(c2-c2ccncc2)CCS3)cc1`, the residual activity turned out to be 94% in assay [1]; 100% in assay [2]; 29% in assay [3]; 90% in assay [9]; 96% in assay [10].
For the compound `CCN(CC)CCNC(=O)c1c(C)[nH]c(/C=C2\C(=O)Nc3ccc(Cl)cc32)c1C`, the residual activity in [1] worked out at 2%; in assay [2] it was 126%; in assay [3], 99%; in assay [4] it was 7%; in assay [5] it was 3%; in assay [6] it was 4%. The residual activity in assay [7] was 4%; in assay [8] it was 6%; in assay [9], 6%; in [10] it was 60%.
Turning to `Cn1c2ccccc2c2c3c(c4c5ccccc5n(CCC#N)c4c21)CNC3=O`, the residual activity was 4% in assay [1]; 108% in assay [2]; 64% in assay [3]; 22% in assay [4]; 22% in assay [5]; 19% in [6]. Besides, the residual activity in assay [7] worked out at 16%; in assay [8] it was 10%; in assay [9], 6%; in assay [10], 17%.
Consider `O=C1C(Cl)=C(N2C(=O)CCC2=O)C(=O)c2ccccc21`, for which the residual activity in assay [1] stood at 58%; in assay [2], 101%; in assay [3], 121%; in assay [4] it was 95%; in assay [5], 91%; in [6] it was 99%. The residual activity in assay [7] was determined as 101%; in assay [8] it was 96%; in assay [9], 84%; in assay [10] it was 89%.
In the case of `CN(C)S(=O)(=O)c1ccc2c(c1)/C(=C/c1cc3c([nH]1)CCCC3)C(=O)N2`, the residual activity in assay [1] came to 29%; in assay [2], 111%; in assay [3] it was 56%; in assay [4], 43%; in assay [5], 29%; in assay [6], 45%. The results for the residual activity in [7], in [8] and in assay [9] were 37%, 10% and 3%, respectively.
Turning to `O=C1NC(=O)C(c2cn(CCCO)c3ncccc23)=C1c1cnccn1`, the residual activity in assay [1] was 67%; in [2] it was 83%; in assay [4] it was 92%; in assay [5], 75%; in assay [6] it was 94%; in [7] it was 80%. Moreover, the residual activity in assay [8] amounted to 62%; in assay [9], 50%; in [10] it was 78%.
As for `Nc1ncnc2[nH]nc(Nc3ccc(F)cc3)c12`, the residual activity in assay [1] came out at 67%; in assay [2], 114%; in assay [3] it was 77%; in assay [4] it was 100%; in [5] it was 69%; in assay [6] it was 99%. Further, the residual activity amounted to 65% in assay [7], 98% in assay [8] and 90% in assay [9].
With `O=C1NC(=O)C(c2cn(CCCn3ccnc3)c3ccccc23)=C1Nc1ccccc1`, the residual activity in assay [1] is 65%; in assay [2] it was 107%; in assay [3], 103%; in assay [4], 74%; in assay [5] it was 32%; in assay [6] it was 73%. In addition, the residual activity in assay [7] was 25%; in assay [9], 38%; in assay [10], 82%.
With `O=c1c(-c2ccc(F)cc2)c(-c2ccncc2)[nH]n1-c1ccc(Cl)cc1`, the residual activity in [1] came out at 65%; in assay [3] it was 22%; in assay [10] it was 100%.
